Results reported in PubChem BioAssay (NCI).
About 79,000 compounds went through this panel and 15% of them were active in at least one assay; those are over-represented in the sample as a whole. A number with no mark means an inactive call. The source made the active and inactive calls. Cut-off read from the data, not from the text of the source: active = growth inhibition above about 70%; inactive = the rest.

experiment: NCI Yeast Anticancer Drug Screen. Data for the mlh1 rad18 strain (AID 175); details: S. cerevisiae mlh1 rad18 strain growth inhibition; at 50.0 µM; stronger effect = higher value
Summary of the method: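 A repair-deficient yeast strain is exposed to test compound, and growth is scored relative to vehicle-treated controls.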

Row | Compound | growth inhibition
1 | Cc1cc(Br)c(P(=O)(O)O)cc1[N+](=O)[O-] | 64%
2 | Oc1cc(Cc2ccccc2)c(Cc2ccccc2)cc1O | 88.2% (active)
3 | O=S1(=O)CCN(c2ccccc2CC(c2c[nH]c3ccccc23)c2c[nH]c3ccccc23)CC1 | 91.9% (active)
4 | CCCCCC(O)C(C)CO (configuration not stated) | 14.4%
5 | Cc1cc(=O)c2cc(N=Cc3ccc([N+](=O)[O-])o3)ccc2o1 | 40%
6 | CN(C)C(=S)/N=c1\ssc(=S)n1Cc1ccco1 | -4.25%
7 | O=[N+]([O-])c1ccc2nc(Nc3ccccc3)c(Nc3ccccc3)nc2c1 | 73% (active)
8 | CC(=O)NC(CCC(=O)O)C(=O)O.[NH-]C1CCCCC1[NH-].[Pt+2] (configuration not stated) | 99.2% (active)
9 | CC(=O)Oc1c2c(c(C)c3ccccc13)C(=O)c1cccnc1C2=O | 98.6% (active)
10 | C=C1C(=O)OC2C(C)C3C=CC(=O)[C@@]3(C)C(OC(=O)/C(C)=C/C)C1[C@@H]2OC(C)=O (some centres not stated) | 87% (active)
11 | O=C(O)/C=C/c1ccc2c(c1)CC1(Cc3ccccc3C1)C2 | 80% (active)
12 | C(=C\c1ccc(-[n+]2nc(-c3ccccc3)nn2-c2ccccc2)cc1)/c1ccccc1 | 90.9% (active)
13 | O=CC(O)C(O)C(O)C(O)C(=O)NCCCCCCCCCCCCNC(=O)C(O)C(O)C(O)C(O)C=O (configuration not stated) | -20.6%
14 | CCCCCCCCCCN(CCCCCCCCCC)CC(O)c1cc(-c2ccccc2)nc2ccccc12 (configuration not stated) | 55%
15 | CC1(C)C(=O)C(C(Cl)(Cl)Cl)=C(Cl)C(=O)C1(Cl)Cl | 67.5%
16 | Cc1cccc2c1CC1(C2)Cc2c(C)cccc2C1=O (configuration not stated) | 50.4%
17 | Oc1c(Cl)cc(C(c2cc(Cl)c(O)c(Cl)c2)C(c2cc(Cl)c(O)c(Cl)c2)c2cc(Cl)c(O)c(Cl)c2)cc1Cl | 96.8% (active)
18 | Cc1ccc(S(=O)(=O)NC(Cc2ccccc2)C(=O)CCl)cc1 (configuration not stated) | 84.7% (active)
19 | CCOC(=O)/C(C#N)=C/c1coc2cc(C)cc(C)c2c1=O | 65.8%
20 | CN(C)/N=C\C1CC=CCC1 (configuration not stated) | 38%
21 | NCC(=O)N/N=C/c1ccc([N+](=O)[O-])o1 | 20.4%
22 | CCc1cc(CC)c(-c2ccco2)c(COC(=O)NC)c1 | 96.3% (active)
